Results from the supplement of paper PMC11732987, “Enantioselective OTUD7B fragment discovery through chemoproteomics screening and high-throughput optimisation” (Communications Chemistry, 2025).

Experiments:
Assay in all cases: log2 ratio of Biotin-Ahx-Ub-VS probe labelling (fragment/DMSO); higher = less target engagement (more negative = stronger competition), active = hit call of the paper (q ≤ 0.05, log2 ratio ≤ -1)
Conditions in all cases: compound concentration: 200 uM; treatment time: 3 h
USP34 = USP34 (UniProt Q70CQ2)
USP34, sequence (Q70CQ2 whole entry, the tested form may be a part): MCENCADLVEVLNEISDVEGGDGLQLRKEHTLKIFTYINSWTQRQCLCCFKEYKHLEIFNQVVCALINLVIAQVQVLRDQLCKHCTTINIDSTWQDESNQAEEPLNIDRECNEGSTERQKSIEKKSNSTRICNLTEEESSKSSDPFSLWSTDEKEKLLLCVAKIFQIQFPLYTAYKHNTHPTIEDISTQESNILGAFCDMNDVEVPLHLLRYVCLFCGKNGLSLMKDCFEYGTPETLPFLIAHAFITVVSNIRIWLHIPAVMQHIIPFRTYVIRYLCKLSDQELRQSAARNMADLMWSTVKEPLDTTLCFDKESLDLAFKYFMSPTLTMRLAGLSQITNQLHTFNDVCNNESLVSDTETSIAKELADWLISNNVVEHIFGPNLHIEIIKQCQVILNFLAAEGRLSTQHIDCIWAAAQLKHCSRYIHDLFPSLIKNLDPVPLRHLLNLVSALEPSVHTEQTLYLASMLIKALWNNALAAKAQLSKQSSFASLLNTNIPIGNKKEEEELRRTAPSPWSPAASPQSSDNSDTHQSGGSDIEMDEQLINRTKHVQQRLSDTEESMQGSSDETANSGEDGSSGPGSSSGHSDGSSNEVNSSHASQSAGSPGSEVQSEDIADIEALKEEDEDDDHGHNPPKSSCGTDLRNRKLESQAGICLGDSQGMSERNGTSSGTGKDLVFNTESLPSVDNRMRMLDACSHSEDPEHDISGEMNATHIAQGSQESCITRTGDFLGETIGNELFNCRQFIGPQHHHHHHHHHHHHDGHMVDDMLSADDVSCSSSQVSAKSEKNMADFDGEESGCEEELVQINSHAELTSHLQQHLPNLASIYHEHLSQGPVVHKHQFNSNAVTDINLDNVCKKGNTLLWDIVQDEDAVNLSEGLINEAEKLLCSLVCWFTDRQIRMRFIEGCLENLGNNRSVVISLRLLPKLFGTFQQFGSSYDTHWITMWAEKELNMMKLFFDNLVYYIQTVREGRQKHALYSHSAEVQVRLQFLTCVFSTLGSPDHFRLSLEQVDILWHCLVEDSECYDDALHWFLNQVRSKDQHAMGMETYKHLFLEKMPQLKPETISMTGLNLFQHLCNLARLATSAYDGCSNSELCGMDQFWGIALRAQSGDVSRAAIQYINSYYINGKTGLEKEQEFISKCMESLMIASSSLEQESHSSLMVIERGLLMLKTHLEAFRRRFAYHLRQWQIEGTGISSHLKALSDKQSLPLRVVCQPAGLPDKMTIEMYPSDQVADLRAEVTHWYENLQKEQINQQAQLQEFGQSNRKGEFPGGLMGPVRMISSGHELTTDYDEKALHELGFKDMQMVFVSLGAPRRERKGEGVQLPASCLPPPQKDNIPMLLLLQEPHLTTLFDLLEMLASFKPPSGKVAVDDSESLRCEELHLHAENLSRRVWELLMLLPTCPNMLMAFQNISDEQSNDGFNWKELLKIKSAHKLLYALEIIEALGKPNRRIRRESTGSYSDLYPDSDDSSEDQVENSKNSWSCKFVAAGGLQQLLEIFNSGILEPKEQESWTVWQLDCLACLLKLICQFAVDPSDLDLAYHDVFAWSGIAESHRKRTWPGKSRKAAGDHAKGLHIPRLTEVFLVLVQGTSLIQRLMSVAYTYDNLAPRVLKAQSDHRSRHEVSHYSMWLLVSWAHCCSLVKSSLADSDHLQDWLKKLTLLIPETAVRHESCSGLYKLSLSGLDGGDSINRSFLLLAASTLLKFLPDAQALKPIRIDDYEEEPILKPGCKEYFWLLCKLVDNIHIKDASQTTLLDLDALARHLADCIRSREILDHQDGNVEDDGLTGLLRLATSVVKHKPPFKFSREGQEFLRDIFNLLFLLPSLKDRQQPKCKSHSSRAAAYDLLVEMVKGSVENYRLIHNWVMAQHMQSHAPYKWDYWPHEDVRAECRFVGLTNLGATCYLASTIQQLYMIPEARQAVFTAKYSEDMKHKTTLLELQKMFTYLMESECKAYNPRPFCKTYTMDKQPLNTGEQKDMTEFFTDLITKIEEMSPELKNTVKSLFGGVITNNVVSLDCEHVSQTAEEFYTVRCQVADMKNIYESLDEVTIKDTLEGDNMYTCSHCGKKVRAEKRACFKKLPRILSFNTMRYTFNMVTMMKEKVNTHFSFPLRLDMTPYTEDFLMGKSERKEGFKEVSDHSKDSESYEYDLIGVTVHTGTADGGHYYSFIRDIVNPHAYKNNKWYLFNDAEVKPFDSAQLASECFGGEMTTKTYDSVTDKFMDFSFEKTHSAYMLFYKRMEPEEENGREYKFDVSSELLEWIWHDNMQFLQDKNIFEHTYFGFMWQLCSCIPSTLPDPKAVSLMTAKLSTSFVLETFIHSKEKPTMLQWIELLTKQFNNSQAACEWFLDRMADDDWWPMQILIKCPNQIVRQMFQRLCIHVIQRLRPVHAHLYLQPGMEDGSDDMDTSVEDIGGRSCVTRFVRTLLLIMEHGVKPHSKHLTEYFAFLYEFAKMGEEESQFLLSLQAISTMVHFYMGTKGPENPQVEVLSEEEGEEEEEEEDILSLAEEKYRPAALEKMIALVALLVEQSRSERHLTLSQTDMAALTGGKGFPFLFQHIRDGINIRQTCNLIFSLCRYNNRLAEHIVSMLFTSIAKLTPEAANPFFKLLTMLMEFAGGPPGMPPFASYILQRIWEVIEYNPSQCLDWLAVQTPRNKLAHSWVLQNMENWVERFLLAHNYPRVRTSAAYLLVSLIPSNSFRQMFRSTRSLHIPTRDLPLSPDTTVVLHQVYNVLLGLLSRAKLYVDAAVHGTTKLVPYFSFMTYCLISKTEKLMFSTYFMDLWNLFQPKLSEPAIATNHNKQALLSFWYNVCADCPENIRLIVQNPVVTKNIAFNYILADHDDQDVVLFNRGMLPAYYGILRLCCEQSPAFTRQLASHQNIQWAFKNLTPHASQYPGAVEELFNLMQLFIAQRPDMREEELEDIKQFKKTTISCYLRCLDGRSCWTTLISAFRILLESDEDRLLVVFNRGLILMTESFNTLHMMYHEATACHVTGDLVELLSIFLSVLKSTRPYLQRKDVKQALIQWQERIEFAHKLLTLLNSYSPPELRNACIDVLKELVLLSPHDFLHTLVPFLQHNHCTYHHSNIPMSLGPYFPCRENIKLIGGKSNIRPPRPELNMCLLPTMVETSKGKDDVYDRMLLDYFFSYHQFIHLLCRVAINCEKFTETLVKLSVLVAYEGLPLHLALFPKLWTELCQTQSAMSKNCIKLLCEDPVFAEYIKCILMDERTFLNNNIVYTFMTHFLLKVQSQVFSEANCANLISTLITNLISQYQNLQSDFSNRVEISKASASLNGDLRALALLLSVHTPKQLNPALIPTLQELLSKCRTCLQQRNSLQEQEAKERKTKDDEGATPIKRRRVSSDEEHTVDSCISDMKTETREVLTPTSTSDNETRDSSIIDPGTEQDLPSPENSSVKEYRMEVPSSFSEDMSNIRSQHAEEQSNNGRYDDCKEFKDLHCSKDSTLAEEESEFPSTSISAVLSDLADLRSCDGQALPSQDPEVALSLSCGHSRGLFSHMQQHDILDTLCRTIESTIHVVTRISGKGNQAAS
Summary of the method: (§1)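 Using Biotin-Ahx-Ub-VS at 0.5 µM final for 1 h, DUBs were labelled in HEK293T lysate (495 µg per sample) that had first been treated in triplicate with fragment at 200 µM or vehicle for 3 h. NeutrAvidin enrichment, LysC and trypsin digestion and diaPASEF LC-MS/MS followed. Spectronaut label-free quantities were global-median-normalised. Values are average log2 fragment/vehicle ratios by unpaired t-test, using proteins with ≥2 unique peptides.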

USP36 = target: T1, USP36 (UniProt Q9P275)
T1 sequence (whole entry): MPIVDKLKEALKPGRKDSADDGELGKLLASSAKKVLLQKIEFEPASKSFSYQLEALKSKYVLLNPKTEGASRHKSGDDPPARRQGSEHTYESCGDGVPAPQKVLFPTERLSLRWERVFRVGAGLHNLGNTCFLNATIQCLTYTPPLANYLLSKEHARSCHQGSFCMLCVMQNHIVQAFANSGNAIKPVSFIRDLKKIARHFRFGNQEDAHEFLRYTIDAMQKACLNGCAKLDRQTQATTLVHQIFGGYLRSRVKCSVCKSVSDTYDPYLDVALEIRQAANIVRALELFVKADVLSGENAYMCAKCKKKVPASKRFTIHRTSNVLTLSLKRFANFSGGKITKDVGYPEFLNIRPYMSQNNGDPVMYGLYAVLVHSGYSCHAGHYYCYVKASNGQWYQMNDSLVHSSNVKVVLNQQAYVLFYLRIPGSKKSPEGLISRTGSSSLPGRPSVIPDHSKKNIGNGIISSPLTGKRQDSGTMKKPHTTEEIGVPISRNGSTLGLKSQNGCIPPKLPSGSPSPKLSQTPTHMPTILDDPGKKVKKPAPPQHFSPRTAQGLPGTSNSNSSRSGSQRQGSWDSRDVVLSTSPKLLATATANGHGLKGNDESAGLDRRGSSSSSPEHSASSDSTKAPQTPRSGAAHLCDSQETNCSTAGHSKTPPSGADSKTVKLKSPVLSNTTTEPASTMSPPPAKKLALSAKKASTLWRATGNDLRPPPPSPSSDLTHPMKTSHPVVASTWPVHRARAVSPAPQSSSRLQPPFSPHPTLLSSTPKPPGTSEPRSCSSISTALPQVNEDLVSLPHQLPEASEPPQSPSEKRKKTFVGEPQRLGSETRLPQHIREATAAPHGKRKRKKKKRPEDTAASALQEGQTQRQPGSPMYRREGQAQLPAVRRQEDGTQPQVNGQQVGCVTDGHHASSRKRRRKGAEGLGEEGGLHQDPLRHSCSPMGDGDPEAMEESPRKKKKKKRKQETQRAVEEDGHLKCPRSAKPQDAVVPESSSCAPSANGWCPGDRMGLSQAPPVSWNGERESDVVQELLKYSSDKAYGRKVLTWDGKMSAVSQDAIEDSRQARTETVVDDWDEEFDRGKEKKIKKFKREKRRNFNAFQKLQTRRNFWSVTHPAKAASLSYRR
Summary of the method: as §1

USP38 = target: T2, USP38 (UniProt Q8NB14)
T2 sequence (whole entry): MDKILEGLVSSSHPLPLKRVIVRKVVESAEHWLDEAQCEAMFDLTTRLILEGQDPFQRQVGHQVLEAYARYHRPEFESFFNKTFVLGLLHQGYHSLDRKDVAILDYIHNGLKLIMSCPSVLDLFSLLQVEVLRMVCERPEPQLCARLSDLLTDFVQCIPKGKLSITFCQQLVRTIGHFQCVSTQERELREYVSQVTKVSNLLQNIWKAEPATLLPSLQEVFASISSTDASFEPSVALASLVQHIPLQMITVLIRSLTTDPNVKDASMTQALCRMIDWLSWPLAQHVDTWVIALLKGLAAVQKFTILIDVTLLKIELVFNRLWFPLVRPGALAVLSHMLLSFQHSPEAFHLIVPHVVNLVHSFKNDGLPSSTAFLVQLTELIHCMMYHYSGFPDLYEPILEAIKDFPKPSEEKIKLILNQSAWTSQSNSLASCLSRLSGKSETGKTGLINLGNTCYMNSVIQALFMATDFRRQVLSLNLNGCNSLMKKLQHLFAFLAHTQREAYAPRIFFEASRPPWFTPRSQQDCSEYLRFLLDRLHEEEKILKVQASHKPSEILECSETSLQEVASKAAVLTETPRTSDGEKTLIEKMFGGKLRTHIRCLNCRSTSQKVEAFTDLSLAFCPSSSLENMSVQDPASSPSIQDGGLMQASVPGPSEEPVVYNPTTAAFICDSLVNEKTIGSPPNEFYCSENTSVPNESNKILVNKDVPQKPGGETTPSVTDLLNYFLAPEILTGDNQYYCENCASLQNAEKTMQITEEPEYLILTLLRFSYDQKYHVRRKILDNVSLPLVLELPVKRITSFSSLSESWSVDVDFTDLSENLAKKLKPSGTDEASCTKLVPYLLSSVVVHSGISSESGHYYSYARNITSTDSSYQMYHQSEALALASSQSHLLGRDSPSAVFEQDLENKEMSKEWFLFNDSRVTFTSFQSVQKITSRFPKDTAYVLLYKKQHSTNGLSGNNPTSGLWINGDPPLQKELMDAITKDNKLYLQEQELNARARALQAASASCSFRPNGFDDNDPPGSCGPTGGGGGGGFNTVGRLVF
Summary of the method: as §1

USP39 = target: T3, USP39 (UniProt Q53GS9)
T3 sequence (whole entry): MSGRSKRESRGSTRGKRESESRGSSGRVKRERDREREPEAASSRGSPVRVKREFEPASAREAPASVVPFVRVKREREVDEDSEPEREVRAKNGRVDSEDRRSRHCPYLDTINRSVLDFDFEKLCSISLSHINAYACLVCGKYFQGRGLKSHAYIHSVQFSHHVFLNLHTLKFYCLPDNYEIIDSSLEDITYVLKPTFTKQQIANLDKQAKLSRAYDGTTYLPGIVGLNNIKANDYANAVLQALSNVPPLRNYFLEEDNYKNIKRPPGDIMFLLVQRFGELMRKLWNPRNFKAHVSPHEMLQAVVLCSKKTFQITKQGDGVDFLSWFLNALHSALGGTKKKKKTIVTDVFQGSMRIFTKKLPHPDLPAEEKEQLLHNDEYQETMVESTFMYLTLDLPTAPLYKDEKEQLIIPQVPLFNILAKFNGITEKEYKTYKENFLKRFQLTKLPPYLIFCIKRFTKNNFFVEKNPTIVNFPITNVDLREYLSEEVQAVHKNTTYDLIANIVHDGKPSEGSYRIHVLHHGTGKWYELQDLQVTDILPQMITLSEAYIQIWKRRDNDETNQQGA
Summary of the method: as §1

USP4 = target: T4, USP4 (UniProt Q13107)
T4 sequence (whole entry): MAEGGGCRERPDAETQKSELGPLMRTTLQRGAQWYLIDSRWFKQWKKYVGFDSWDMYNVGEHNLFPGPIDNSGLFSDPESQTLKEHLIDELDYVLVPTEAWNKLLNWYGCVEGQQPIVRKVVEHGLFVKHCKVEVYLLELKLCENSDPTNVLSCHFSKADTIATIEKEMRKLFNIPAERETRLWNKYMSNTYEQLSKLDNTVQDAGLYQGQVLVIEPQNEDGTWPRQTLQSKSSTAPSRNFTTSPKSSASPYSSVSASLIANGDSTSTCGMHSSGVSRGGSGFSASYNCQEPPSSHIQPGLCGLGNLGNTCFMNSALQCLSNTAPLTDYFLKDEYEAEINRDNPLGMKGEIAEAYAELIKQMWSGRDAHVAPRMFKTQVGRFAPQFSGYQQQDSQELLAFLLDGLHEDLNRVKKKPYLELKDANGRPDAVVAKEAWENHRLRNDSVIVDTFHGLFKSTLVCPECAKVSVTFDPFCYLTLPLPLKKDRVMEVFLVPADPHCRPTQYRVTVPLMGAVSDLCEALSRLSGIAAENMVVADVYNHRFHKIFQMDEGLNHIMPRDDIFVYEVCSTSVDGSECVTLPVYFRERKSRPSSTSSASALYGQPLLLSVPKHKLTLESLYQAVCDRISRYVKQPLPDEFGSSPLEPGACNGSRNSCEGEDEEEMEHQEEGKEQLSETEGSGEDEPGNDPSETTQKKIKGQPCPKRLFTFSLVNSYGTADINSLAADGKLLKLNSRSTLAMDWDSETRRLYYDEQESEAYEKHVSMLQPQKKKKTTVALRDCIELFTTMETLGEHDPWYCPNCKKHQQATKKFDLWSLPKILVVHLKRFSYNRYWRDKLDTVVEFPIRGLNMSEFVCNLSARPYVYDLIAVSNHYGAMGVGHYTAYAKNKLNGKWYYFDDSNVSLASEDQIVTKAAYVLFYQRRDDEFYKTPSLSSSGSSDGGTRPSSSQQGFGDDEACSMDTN
Summary of the method: as §1

Measured: log2 ratio of Biotin-Ahx-Ub-VS probe labelling

Cl.O=C(CCl)NCCN1CCc2ccccc21
inactive: USP34 -0.536 | USP36 -0.231 | USP38 -0.723 | USP39 0.178 | USP4 -0.666
